Laboratory results: PubChem BioAssay (NCI)
Compounds without any hit were thinned out: in the full panel of roughly 83,000, 20% have a hit.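 For each line, cells grew in 96-well plates with the test compound present at a single concentration for 48 hours.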 Values without a mark were called inactive. The source made the active and inactive calls. Rule for the calls: active = growth percent below 10; inactive = the rest.

How the values were obtained:
Assay in all cases: NCI-60 one-dose screen, 48 h (100 = growth as untreated, 0 = no growth, -100 = all killed)
Conditions in all cases: 10 µM unless noted
[1] = test system: HCT-15 colon
[2] = test system: HT29 colon
[3] = test system: SNB-75 CNS
[4] = test system: SNB-19 CNS
[5] = test system: U251 CNS
[6] = test system: PC-3 prostate
[7] = test system: SK-MEL-5 melanoma
[8] = test system: UACC-62 melanoma
[9] = test system: LOX IMVI melanoma
[10] = test system: SK-MEL-28 melanoma

SMILES	growth [1]	growth [2]	growth [3]	growth [4]	growth [5]	growth [6]	growth [7]	growth [8]	growth [9]	growth [10]
C=CC12CCN(CC1)C(C(O)c1ccnc3ccc(OC)cc13)C2 (stereo not given)	66.1%	11.9%	52.7%	98.5%	80.6%	66%	53.1%	92.8%	89%	85.1%
CN(C)C1C(=O)C(C(N)=O)=C(O)C2(O)C(=O)C3=C(O)c4c(O)cccc4C(C)(O)C3CC12.[Cl][Sb]([Cl])[Cl] (stereo not given)	26.7%	38.5%	40.5%	36.6%	10.8%	15.9%	15.6%	26.4%	25.8%	47%
COc1ccc(C(O)(C(=O)O)c2ccc(OC)cc2)cc1	95.7%	81.4%	101%	96.9%	93.9%	77.8%	93.6%	85.7%	93.6%	103%
O=[N+]([O-])c1cc([N+](=O)[O-])c(Nn2c3ccccc3c3ccccc32)c([N+](=O)[O-])c1	2.82% (active)	-4.7% (active)	-19.7% (active)	25.8%	8.04% (active)	-10.5% (active)	-75.9% (active)	-16.7% (active)	7.47% (active)	11.9%
COc1ccc(/C=C\c2cc(OC)c(OC)c(OC)c2)c(NS(=O)(=O)c2ccc(Cl)cc2)c1O	13.4%	17.1%	18.9%	53.4%	12.3%	26.1%	-1.82% (active)	40.9%	10.7%	60.3%
COC(=O)[C@H](Cc1ccccc1)NC(=O)c1csc([C@@H](C[C@H](C(C)C)N(C)C(=O)[C@@H](NC(=O)[C@H]2CCCN2C)C2CC2)OC(C)=O)n1	18.7%	8.98% (active)	39.2%	59.5%	13.3%	13.2%	29.4%	38.2%	16.8%	51.4%
Cn1cc(C=O)c2nccnc21	114%	93%	78.5%	110%	97.1%	107%	104%	102%	94.5%	94%
c1cc2c(c3c1CCNC3)OCO2	102%	91.8%	86.8%	106%	92.6%	102%	101%	100%	95.7%	109%
C=CCn1cc(C=C2C(=O)N(C)C(=O)N(C)C2=O)c2ccccc21	106%	104%	78.7%	96.2%	98.2%	89.4%	94.9%	93.8%	94.8%	97.9%
COC1OC(CO)C(O)C(O)[CH]1[Hg][O]C(C)=O (stereo not given)	87.1%	79.8%	77.3%	94.4%	67.7%	87.9%	86.2%	85.9%	82.3%	97.5%
C[C@@H]1O[C@@H](O[C@H]2C[C@@H](O)[C@]3(CO)C4C(CC[C@]3(O)C2)[C@@]2(O)CC[C@H](C3=CC(=O)OC3)[C@@]2(C)C[C@H]4O)[C@H](O)[C@H](O)[C@H]1O (stereo not given in full)	-74.6% (active)	-85.2% (active)	-83.9% (active)	-94.6% (active)	-97.3% (active)	6.86% (active)	-95.5% (active)	-66.5% (active)	-88.2% (active)	-87.6% (active)
CCC1CN1CCCCN1CC1CC (stereo not given)	88.5%	98.2%	81.7%	99.3%	99%	98.5%	99.5%	97.2%	97.7%	90%
COc1cc2c(cc1OCCCCn1c(-c3cccs3)nc3ccccc31)N=C[C@@H]1CCCN1C2=O	-11.9% (active)	2.34% (active)	-65.4% (active)	10.5%	-2.52% (active)	-4.05% (active)	-80% (active)	-91.1% (active)	-48.9% (active)	-37.4% (active)
COc1ccc(/C(C)=C(\c2ccc(OCCN3CCOCC3)cc2)c2ccc(OC(=O)Cc3ccccc3)cc2)cc1	98.5%	92.4%	121%	111%	102%	94.5%	106%	106%	103%	108%
O=C1C2CC=CCC2C(=O)N1SC(Cl)(Cl)Cl (stereo not given)	67.3%	89.2%	104%	91.5%	98.8%	81.9%	94.1%	93.6%	78.6%	132%
O=C(Nc1ccc([N+](=O)[O-])cc1)C(Cl)(Cl)Cl	80.8%	101%	96.6%	94.7%	93.9%	95.1%	99.4%	84.9%	63.3%	103%
O=[N+]([O-])c1ccc([Se]C2CCCCC2Cl)c([N+](=O)[O-])c1 (stereo not given)	88.3%	60.7%	-39.9% (active)	56.2%	20.4%	58.9%	68.6%	72.2%	-55.2% (active)	72.6%
CCOC(=O)[C@@H](C)C[C@H](Cc1ccccc1)NC(=O)c1csc([C@@H](C[C@H](C(C)C)N(C)C(=O)[C@@H](NC(=O)[C@H]2CCCCN2C)C(C)(C)C)OC(C)=O)n1	7.37% (active)	0.339% (active)	11.9%	24%	14.7%	21.1%	-46.2% (active)	27%	10.1%	51.2%
CCC(=O)Nc1ccc(Cl)c(Cl)c1	101%	91.3%	102%	107%	95.7%	88.9%	101%	96.6%	98.3%	102%
CCCCCCCCCCCCCCCCCCOc1ccccc1COP(=O)(O)OOCC[N+](C)(C)C	41.2%	-11.4% (active)	-4.01% (active)	-13.9% (active)	-58.8% (active)	-25.5% (active)	-72.9% (active)	-11.5% (active)	-88.1% (active)	21.4%
Clc1cccc(Cl)c1Cl	101%	82.8%	93.8%	118%	98.4%	103%	105%	99.8%	101%	109%
N/C(=N\N=C\c1ccc(-c2ccccc2)cc1)N[N+](=O)[O-]	31.6%	14%	-1.49% (active)	55.3%	31.1%	29.8%	19.8%	49.4%	41.9%	54%
COP(=O)(OC)C(O)c1ccc(Cl)cc1 (stereo not given)	102%	96.1%	89.4%	110%	104%	94.3%	98.7%	101%	96.8%	109%
COC(=O)[C@@]1(C)CC[C@]2(C)CC[C@]3(C)C4=CC(=O)c5c(cc(O)c(O)c5C)[C@]4(C)CC[C@@]3(C)[C@@H]2C1	36.9%	90.2%	112%	60.5%	42%	33.8%	7.93% (active)	28.3%	50.7%	91.3%
CC12CC=CCC1CCC1C2CCC2(C)C(c3ccc(=O)oc3)CCC12O (stereo not given)	-66.3% (active)	-44.7% (active)	-61.7% (active)	-98.3% (active)	-73.3% (active)	-6.92% (active)	-47.5% (active)	-72.9% (active)	-78% (active)	-33.8% (active)
COc1ccc(Nc2ccc([N+](=O)[O-])cc2[N+](=O)[O-])cc1CN(CCCl)CCCl	27.7%	13.2%	33.7%	22.3%	29.6%	46.8%	57.2%	12.1%	3.66% (active)	73.6%
Cc1cc(C)cc(Nc2nc3c(s2)CC[C@@]2(C)C3=CC[C@@H]3[C@@H]2CC[C@]2(C)C(=O)CC[C@@H]32)c1	19.1%	12.3%	70.5%	60.1%	46.6%	33.1%	91.6%	52.9%	4.43% (active)	59.1%
